Experimental data from PubChem BioAssay (NCI).
This is part of a sample that, as a whole, favours compounds with a hit. Of some 83,000 tested, about 20% had one in any assay.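 Percent growth is the endpoint: 0 to 100 indicates growth inhibition (40 means 60% inhibition), 0 means no net growth, and negative values indicate cell death.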 Activity calls are given as the source filed them. How the source made its calls: active means growth percent below 10; inactive means the rest.

Legend:
Assay in all cases: NCI-60 one-dose screen, 48 h (100 = growth as untreated, 0 = no growth, -100 = all killed)
Conditions in all cases: 10 µM unless noted
[1] = test system: SR leukemia
[2] = test system: RPMI-8226 leukemia
[3] = test system: OVCAR-8 ovarian
[4] = test system: OVCAR-5 ovarian
[5] = test system: OVCAR-4 ovarian
[6] = test system: SK-OV-3 ovarian
[7] = test system: IGROV1 ovarian
[8] = test system: OVCAR-3 ovarian
[9] = test system: HS 578T breast
[10] = test system: NCI/ADR-RES ovarian
[11] = test system: BT-549 breast
[12] = test system: MDA-MB-435 melanoma
[13] = test system: MCF7 breast
[14] = test system: HCT-116 colon
[15] = test system: HCC-2998 colon
[16] = test system: KM12 colon
[17] = test system: MDA-MB-468 breast
[18] = test system: SW-620 colon
[19] = test system: T-47D breast

| SMILES | growth [1] | growth [2] | growth [3] | growth [4] | growth [5] | growth [6] | growth [7] | growth [8] | growth [9] | growth [10] | growth [11] | growth [12] | growth [13] | growth [14] | growth [15] | growth [16] | growth [17] | growth [18] | growth [19] |
| --- | --- | --- | --- | --- | --- | --- | --- | --- | --- | --- | --- | --- | --- | --- | --- | --- | --- | --- | --- |
| O=C(COc1ccc(/C=C2/C(=O)Nc3ccc(Cl)cc32)cc1)Nc1ccc(Br)cc1 | -35.7% (active) | 14% (inactive) | -44.4% (active) | 3.15% (active) | -54% (active) | -57.8% (active) | -22.2% (active) | -64.8% (active) | -14.2% (active) | -34% (active) | -34.2% (active) | -1.54% (active) | -26.9% (active) | -64% (active) | 41.6% (inactive) | 2.45% (active) | 38.4% (inactive) |  |  |
| COc1cccc2nc(Nc3cccc(NC(=O)c4ccc(CN5CCN(C)CC5)c(C(F)(F)F)c4)c3)ccc12 | -36.1% (active) | -40.2% (active) | -65.2% (active) | -98% (active) | -82.9% (active) | -81.9% (active) | -87.1% (active) | -36.6% (active) | -21.1% (active) | -89.7% (active) | -93.7% (active) | -98.1% (active) | -79.2% (active) | -66.9% (active) | -96.8% (active) | -51.1% (active) | -97.2% (active) | -92.8% (active) |  |
| CC(=O)c1ccc2c(N)c(C(=O)Nc3ccc(C(F)(F)F)cc3)sc2n1 | 39.3% (inactive) | 37.3% (inactive) | 61.1% (inactive) | 92.8% (inactive) | 35.6% (inactive) | 89.1% (inactive) | 93.5% (inactive) | 94.4% (inactive) | 84.2% (inactive) | 34.8% (inactive) | 43.4% (inactive) | 48.1% (inactive) | 27.8% (inactive) | 31% (inactive) | 83.6% (inactive) |  | 10.6% (inactive) | 80.1% (inactive) |  |
| O=C(CSc1nnc(-c2ccc(-c3nc4ccccc4[nH]3)cc2)o1)Nc1ccccc1 | 34.1% (inactive) | 56.5% (inactive) | 31.5% (inactive) | 86% (inactive) | 94% (inactive) | 84.7% (inactive) | 85% (inactive) | 92.2% (inactive) | 70.9% (inactive) | 76.3% (inactive) | 98.7% (inactive) | 85.6% (inactive) | 72.7% (inactive) | 50.8% (inactive) | 92.3% (inactive) | 70.1% (inactive) | 92.9% (inactive) | 19.9% (inactive) |  |
| COc1ccc2[nH]c(O)c(N=Nc3nc(-c4ccc(C#N)cc4)cs3)c2c1 | 17.4% (inactive) | 34.9% (inactive) | 58.2% (inactive) | 94.1% (inactive) | -46.8% (active) | 104% (inactive) | 77.6% (inactive) |  | 36.5% (inactive) | 63.1% (inactive) | 63.2% (inactive) | 67.3% (inactive) | 69.8% (inactive) | 31.8% (inactive) | 90.8% (inactive) | 78.4% (inactive) |  | 63.3% (inactive) | 54.7% (inactive) |
| C/C(=N\Nc1ccc(C(=O)O)cc1)c1cnn(-c2cc(=O)[nH]c3ccc(C)cc23)c1C | 88.6% (inactive) | 85.1% (inactive) | 104% (inactive) | 99.2% (inactive) | 94.6% (inactive) | 94.3% (inactive) | 112% (inactive) |  | 92.5% (inactive) | 101% (inactive) | 88.4% (inactive) | 101% (inactive) | 90.4% (inactive) | 95.2% (inactive) | 108% (inactive) | 99.9% (inactive) | 83.2% (inactive) | 110% (inactive) | 98.9% (inactive) |
